The source of these data is PubChem BioAssay AID602244 (Sanford-Burnham Center for Chemical Genomics, 2012).

In all, about 360,000 compounds went through this assay and about 1,300 (0.36%) were called active. No stated cut-off is given here; in the data, active means inhibition above about 34% (passing the limit was not always enough); inactive means the rest. The full list was thinned out, with actives kept by preference.

C-X-C chemokine receptor type 6 (Homo sapiens), sequence (O00574 whole entry, looked up): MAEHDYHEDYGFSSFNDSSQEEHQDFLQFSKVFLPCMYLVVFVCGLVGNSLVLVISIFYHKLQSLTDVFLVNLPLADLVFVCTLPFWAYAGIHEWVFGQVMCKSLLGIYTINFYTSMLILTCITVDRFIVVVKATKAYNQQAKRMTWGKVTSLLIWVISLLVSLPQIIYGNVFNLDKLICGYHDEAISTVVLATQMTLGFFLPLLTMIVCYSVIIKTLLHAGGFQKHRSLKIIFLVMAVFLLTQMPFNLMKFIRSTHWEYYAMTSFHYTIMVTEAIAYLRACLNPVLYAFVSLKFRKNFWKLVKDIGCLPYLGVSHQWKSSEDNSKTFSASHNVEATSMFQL

This test has as its target C-X-C chemokine receptor type 6 (Homo sapiens) (UniProt O00574). Briefly: CXCR6 receptor inhibitors, primary screen, cell-based, beta-arrestin, luminescence, CHO-K1 PathHunter, 1536-well (AID 602244).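 Further: antagonist mode with CXCL16 agonist at 10 nM final; 0% = 10 nM CXCL16 with DMSO and 100% = unstimulated wells without agonist.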 The conditions noted are these: at 20 µM, active compounds read high.
As a reminder, the inhibition is the relative decrease from the control value, in per cent. `Oc1cc2c(cc1CN1CCN(c3ccccc3)CC1)OCO2`: the inhibition is 5.6% (inactive).
To `Cc1cc(C)cc(NC(=S)NC2CC3CCCC(C2)N3Cc2cccs2)c1` (stereo not given) belongs 3.2% (inactive); to `Cc1cccc(N2C(=O)NC(=O)/C(=C\c3cnn(-c4ccccc4)c3)C2=O)c1`, 51.1% (active).
In the case of `Cn1c(O)c(C=NCCCC(=O)O)c(=O)n(C)c1=O` it was -3.2% (inactive); in that of `C=CCN1C(=O)C2(C(C(=O)OCC)=C(N)Oc3c2c(=O)oc2ccccc32)c2ccccc21` (stereo not given), -2.4% (inactive).
On to `Cc1ccc(-c2nn(CCC#N)cc2C(=O)O)cc1C`, for which the inhibition was 9.5% (inactive).
For `COc1ccc(S(=O)(=O)NCc2ccc(C(=O)N3CCC4(CC3)OCCO4)cc2)cc1`, the inhibition was 3.3% (inactive).
As for `CCOC(=O)C1=C(C)OC(N)=C(C(=O)OC)C12C(=O)Nc1ccc(Br)cc12` (stereo not given), the inhibition was 9.8% (inactive).
As to `CCCCC(=O)N/N=C/c1c(O)n(CC)c(=S)n(CC)c1=O`, the inhibition is 58.7% (active).
To `CNC(=O)O/N=C(\N)Cc1csc2ccc(Cl)cc12` belongs 0% (inactive); to `C/C=C/CC1(CC)C(=O)NC(=S)NC1=O`, -5.1% (inactive); to `CCCC[N+]1(C)C2CC(OC(=O)C(CO)c3ccccc3)CC1C1OC12` (stereo not given), 0.8% (inactive).
On to `O=C1NC(=O)C(CCOc2ccccc2)(CCc2ccccc2)C(=O)N1`, for which the inhibition was -10% (inactive).
Consider `CC(=O)OC1C2(CC3N4C(=O)C5(CO)SSC4(CC31O)C(=O)N5C)OC(C)C(C)(C)C2=O` (stereo not given), for which the inhibition was 99.4% (active).
In the case of `O=C(N/N=C/c1c(O)n(Cc2ccccc2)c(=O)[nH]c1=O)c1ccccc1` it was 7.9% (inactive).
